Assay results: PubChem BioAssay (NCI)
About 79,000 compounds went through this panel and 15% of them were active in at least one assay; those are over-represented in the sample as a whole. Activity calls are given as the source filed them. Cut-off read from the data, not from the text of the source: active = growth inhibition above about 70%; inactive = the rest.

Assay: NCI Yeast Anticancer Drug Screen. Data for the rad50 strain (AID 155);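 note: 0% = growth of vehicle-only cultures of the same strain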
Details: S. cerevisiae rad50 strain growth inhibition; at 50.0 µM; active compounds read high
Method in brief: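 A DNA repair-deficient yeast mutant serves as the test organism; compound-induced growth inhibition is calculated against vehicle-treated cells.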

SMILES | growth inhibition
NC(N)=NC1CCc2ccccc2C1 (centres undefined) | 4.4% (inactive)
Nc1nc(SSc2nc(N)nc3c2ncn3C2OC(CO)C(O)C2O)c2ncn(C3OC(CO)C(O)C3O)c2n1 (centres undefined) | 1.4% (inactive)
Cc1cccc(N=NC2Sc3nc4ccccc4n3C2=O)c1 (centres undefined) | -16.9% (inactive)
C=CCCCCCCCCCCCCCCCCC | -25.9% (inactive)

Assay: NCI Yeast Anticancer Drug Screen. Data for the mec2-1 strain (AID 157)
Details: S. cerevisiae mec2-1 strain, at 50.0 µM, active compounds read high
Method in brief: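 Each compound was tested on mec2-1 yeast, a strain altered in DNA damage repair or cell cycle control. Growth inhibition is reported relative to vehicle.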

SMILES | growth inhibition
c1ccc2scnc2c1 | 7.25% (inactive)
CN(C)S(=O)(=O)C(C(=O)Nc1ccccc1)c1ccccc1 (centres undefined) | 13.8% (inactive)
N#CCCn1nc(SC2CCCCC2)c(=O)[nH]c1=O | 1.95% (inactive)
CCOc1ccc(/C=C(\NC(=O)c2ccccc2)C(=O)Nc2ccccc2)cc1OC | -12.6% (inactive)
COc1ccc2nc(-c3ccc(F)cc3)cc(C(=O)O)c2c1 | -14.7% (inactive)
CC(=O)SC12CCCN1C(=O)C1(SC(C)=O)CCCN1C2=O (centres undefined) | 26.4% (inactive)
O=C(C[n+]1ccncc1)c1cccc([N+](=O)[O-])c1 | -1.95% (inactive)
N#CC(C#N)=C(O)/C(=C/c1ccc(Cl)cc1Cl)NC(=O)c1ccccc1 | 1.15% (inactive)
NC(Cc1cccc2ccccc12)C(=O)O (centres undefined) | -1.2% (inactive)
O=C(NC(=O)c1ccccc1Cl)Nc1ccc(C(O)(C(F)(F)F)C(F)(F)F)cc1 | 53.5% (inactive)
CCOC(=O)C(CCCOC1CCCCO1)(C(=O)OCC)c1ccccc1 (centres undefined) | -0.1% (inactive)
C(=Nc1ccc2c(c1)Cc1ccccc1-2)c1ccccn1 | -35.5% (inactive)
OCCCc1nc2ccccc2[nH]1 | -21.8% (inactive)
CCN(CC)c1ccc(NCC(O)c2cc(Cl)ccc2OC)cc1 (centres undefined) | -5.75% (inactive)
O=C1C=C(Cl)C(=O)O1 | 10.2% (inactive)
CCN(CC)CCCC(C)Nc1nccc(/C=C/c2ccc(Cl)cc2)n1 (centres undefined) | 16.3% (inactive)
CC(Oc1ccccc1)C(O)(c1ccc(N(C)C)cc1)c1ccc(N(C)C)cc1 (centres undefined) | -5.9% (inactive)
CCO/C(O)=C(/C#N)C(=O)NC1=NCCCCC1 | 8.25% (inactive)
O=C(O)c1cccc(Cl)c1-c1c(Cl)cccc1C(=O)O | -0.95% (inactive)
Cc1cccc(N=C/C=C/c2ccccc2)c1C | -6.4% (inactive)

SMILES | growth inhibition
CC(C)n1cnc2c(=O)[nH]c(=O)[nH]c21 | -4.55% (inactive)
N#CC(=C1C=CC(=NO)C=C1)c1ccc(Cl)cc1 | 2.5% (inactive)
Cc1ccc(C)c(CNC(=O)NC(C)(C)C)c1 | -4.25% (inactive)
Cc1ccc2c(-c3ccc4ccccc4c3)c3ccccc3cc2c1 | -10.2% (inactive)
O=C(/C=C/c1ccc(O)c(O)c1)c1ccc(O)cc1O | -27.9% (inactive)
CN(C)CCNc1cccc2oc3ccc(O)cc3c(=O)c12 | -4.95% (inactive)
COc1cc(C)cc2c1C(=O)C(Br)=CC2=O | 92.3% (active)
COc1cc(OC(=O)/C=C2/CCC(=O)O2)c2c(c1)OC1OC(=O)CC21 (centres undefined) | -4.95% (inactive)
CCC(=O)c1ccc(F)cc1 | -20.9% (inactive)
Cc1ccc(CO)c(O)c1 | -7.25% (inactive)
O=[N+]([O-])c1ccc(S(=O)(=O)N/N=C/c2cccc3ccccc23)cc1 | -1.25% (inactive)
CC(=O)OCC1OC(Sc2cccc3ccccc23)C(OC(C)=O)C(OC(C)=O)C1OC(C)=O (centres undefined) | -5.8% (inactive)
CC1(C)CNC[C@](C)(OCc2ccccc2)N1 | -29.1% (inactive)
CN(C)CC1CCC(=C2CCCC2)C1=O (centres undefined) | -10.7% (inactive)
COc1ccc2nc(NC(=O)C(=O)C(C(=O)c3ccccc3-c3ccccc3)C3OC(=O)c4ccccc43)sc2c1 (centres undefined) | 9.75% (inactive)
CCOC(=O)C(NC(=O)c1cccc(Cl)c1)(N1CCN(c2cc3c(cc2F)c(=O)c(C(=O)O)cn3CC)CC1)C(F)(F)F (centres undefined) | -39.5% (inactive)
NC(N)=NC1CCc2ccccc2C1 (centres undefined) | -2.85% (inactive)
Nc1nc(SSc2nc(N)nc3c2ncn3C2OC(CO)C(O)C2O)c2ncn(C3OC(CO)C(O)C3O)c2n1 (centres undefined) | -5.8% (inactive)
Cc1cccc(N=NC2Sc3nc4ccccc4n3C2=O)c1 (centres undefined) | -19.4% (inactive)
C=CCCCCCCCCCCCCCCCCC | -24.1% (inactive)

Assay: NCI Yeast Anticancer Drug Screen. Data for the sgs1 mgt1 strain (AID 161);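 note: 0% = growth of cultures given vehicle only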
Details: S. cerevisiae sgs1 mgt1 strain, at 50.0 µM, active compounds read high
Method in brief: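 Test agents were incubated with a DNA-repair-mutant yeast strain. Growth was then read and compared against vehicle-treated controls.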

SMILES | growth inhibition
c1ccc2scnc2c1 | 13.7% (inactive)
CN(C)S(=O)(=O)C(C(=O)Nc1ccccc1)c1ccccc1 (centres undefined) | 3% (inactive)
N#CCCn1nc(SC2CCCCC2)c(=O)[nH]c1=O | 2.45% (inactive)
CCOc1ccc(/C=C(\NC(=O)c2ccccc2)C(=O)Nc2ccccc2)cc1OC | -4.45% (inactive)
COc1ccc2nc(-c3ccc(F)cc3)cc(C(=O)O)c2c1 | 9.75% (inactive)
CC(=O)SC12CCCN1C(=O)C1(SC(C)=O)CCCN1C2=O (centres undefined) | 45.2% (inactive)
O=C(C[n+]1ccncc1)c1cccc([N+](=O)[O-])c1 | 9.15% (inactive)
N#CC(C#N)=C(O)/C(=C/c1ccc(Cl)cc1Cl)NC(=O)c1ccccc1 | -7.9% (inactive)
NC(Cc1cccc2ccccc12)C(=O)O (centres undefined) | 10.4% (inactive)
O=C(NC(=O)c1ccccc1Cl)Nc1ccc(C(O)(C(F)(F)F)C(F)(F)F)cc1 | 58.4% (inactive)
CCOC(=O)C(CCCOC1CCCCO1)(C(=O)OCC)c1ccccc1 (centres undefined) | -15.2% (inactive)
C(=Nc1ccc2c(c1)Cc1ccccc1-2)c1ccccn1 | 24.3% (inactive)
OCCCc1nc2ccccc2[nH]1 | -15.1% (inactive)
CCN(CC)c1ccc(NCC(O)c2cc(Cl)ccc2OC)cc1 (centres undefined) | 15.6% (inactive)
O=C1C=C(Cl)C(=O)O1 | -8.8% (inactive)
CCN(CC)CCCC(C)Nc1nccc(/C=C/c2ccc(Cl)cc2)n1 (centres undefined) | 28.9% (inactive)
CC(Oc1ccccc1)C(O)(c1ccc(N(C)C)cc1)c1ccc(N(C)C)cc1 (centres undefined) | 9.3% (inactive)
CCO/C(O)=C(/C#N)C(=O)NC1=NCCCCC1 | 4.75% (inactive)
O=C(O)c1cccc(Cl)c1-c1c(Cl)cccc1C(=O)O | 17.8% (inactive)
Cc1cccc(N=C/C=C/c2ccccc2)c1C | -20.7% (inactive)

SMILES | growth inhibition
CC(C)n1cnc2c(=O)[nH]c(=O)[nH]c21 | 9.25% (inactive)
N#CC(=C1C=CC(=NO)C=C1)c1ccc(Cl)cc1 | 8.3% (inactive)
Cc1ccc(C)c(CNC(=O)NC(C)(C)C)c1 | -6.65% (inactive)
Cc1ccc2c(-c3ccc4ccccc4c3)c3ccccc3cc2c1 | -2.8% (inactive)
O=C(/C=C/c1ccc(O)c(O)c1)c1ccc(O)cc1O | -24.2% (inactive)
CN(C)CCNc1cccc2oc3ccc(O)cc3c(=O)c12 | 9.55% (inactive)
COc1cc(C)cc2c1C(=O)C(Br)=CC2=O | 91.9% (active)
COc1cc(OC(=O)/C=C2/CCC(=O)O2)c2c(c1)OC1OC(=O)CC21 (centres undefined) | 13.8% (inactive)
CCC(=O)c1ccc(F)cc1 | 4.5% (inactive)
Cc1ccc(CO)c(O)c1 | -5.55% (inactive)
O=[N+]([O-])c1ccc(S(=O)(=O)N/N=C/c2cccc3ccccc23)cc1 | 17.1% (inactive)
CC(=O)OCC1OC(Sc2cccc3ccccc23)C(OC(C)=O)C(OC(C)=O)C1OC(C)=O (centres undefined) | -4.75% (inactive)
CC1(C)CNC[C@](C)(OCc2ccccc2)N1 | -11.3% (inactive)
CN(C)CC1CCC(=C2CCCC2)C1=O (centres undefined) | 11.8% (inactive)
COc1ccc2nc(NC(=O)C(=O)C(C(=O)c3ccccc3-c3ccccc3)C3OC(=O)c4ccccc43)sc2c1 (centres undefined) | -14.2% (inactive)
CCOC(=O)C(NC(=O)c1cccc(Cl)c1)(N1CCN(c2cc3c(cc2F)c(=O)c(C(=O)O)cn3CC)CC1)C(F)(F)F (centres undefined) | -18.3% (inactive)
NC(N)=NC1CCc2ccccc2C1 (centres undefined) | -4% (inactive)
Nc1nc(SSc2nc(N)nc3c2ncn3C2OC(CO)C(O)C2O)c2ncn(C3OC(CO)C(O)C3O)c2n1 (centres undefined) | 3.9% (inactive)
Cc1cccc(N=NC2Sc3nc4ccccc4n3C2=O)c1 (centres undefined) | -20.1% (inactive)
C=CCCCCCCCCCCCCCCCCC | -13.3% (inactive)
